In all, about 640,000 compounds went through this assay and about 9,300 (1.5%) were called active. Cut-off read from the data, not from the text of the source: active = inhibition above about 32%; inactive = the rest. For the sample, actives were picked, then their nearest neighbours and some compounds at random.
experiment: TEAD-YAP interaction inhibition, primary screen, TEAD-YAP interaction inhibitor project, luminescence, HEK-TIYL cells (AID 1259422); conditions: TEAD-Gal4/YAP UAS-luciferase luminescence, at 9.12 µM, active compounds read high;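 note: 0% = median of test compound wells and 100% = reference inhibitor wells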

Compound	inhibition
O=C(Cn1c(=O)oc2cc(S(=O)(=O)NC3CCCC3)ccc21)N1CCCCCC1	-0.34% (inactive)
c1ccc(Cn2cc(-c3cnn4c(NCCc5cccnc5)ccnc34)cn2)cc1	-23.6% (inactive)
COc1cc(NS(=O)(=O)c2ccc(N/C=C\C(=O)c3cccs3)cc2)nc(OC)n1	-5.11% (inactive)
CC(C)CC1=NN2C(=N)/C(=C/c3ccc4c(c3)OCO4)C(=O)N=C2S1	-1.58% (inactive)
COc1cc(C(=O)NC(c2ccccc2Cl)c2cc([N+](=O)[O-])c3cccnc3c2O)cc(OC)c1OC (configuration not stated)	-0.41% (inactive)
O=C(Nc1ccc(S(=O)(=O)Nc2nccs2)cc1)c1cc(Cl)cc(Cl)c1	1.26% (inactive)
CCOc1cccc(NC(=O)c2ccc(F)c(S(=O)(=O)N(CC)c3cccc(C)c3)c2)c1	-0.19% (inactive)
CNC(=O)c1ccccc1Nc1cc(NC(=O)C2(c3ccccc3)CC2)ncc1C(F)(F)F	-1.5% (inactive)
COc1cc(Nc2nc(-c3ccc(OC)c(OC)c3)nc3ccccc23)cc(OC)c1	43% (active)
CC(C)(C)c1ccc(C(=O)Nc2ccc(N3CCOCC3)c(Cl)c2)cc1	0.56% (inactive)
O=C(O)C1CN(C(c2ccccc2)c2ccccc2)C1	3.68% (inactive)
CCOc1ccccc1NC(=O)c1ccc(F)c(S(=O)(=O)N2CCCC2)c1	-2.89% (inactive)
COc1cc2c(cc1/C=C1/NC(=O)N(Cc3ccccc3Cl)C1=O)OCO2	-0.77% (inactive)
O=C(N/N=C/c1ccc(Cl)cc1)c1ccccc1F	-4.81% (inactive)
CC(C)n1cnc2c(NCCOc3ccccc3)nc(-c3ccc(C(=O)NC4CC4)cc3)nc21	13.6% (inactive)
OC(CN1CCN(c2ccccc2F)CC1)Cn1nnnc1-c1ccccc1 (configuration not stated)	2.32% (inactive)
O=C(NCCc1ccsc1)c1ccccc1Cl	46.4% (active)
CCOC(=O)c1c(NC(=O)c2cc([N+](=O)[O-])ccc2Cl)sc(-c2ccccc2)c1C	8.37% (inactive)
COc1ccc(-c2cnnn2-c2ccc(-c3csc(N)n3)cc2)cc1	9.88% (inactive)

Compound	inhibition
CC(=O)c1ccc(N2CCN(c3cccc[n+]3C)CC2)cc1	-8.59% (inactive)
COc1ccc(/C=C2\SC(=O)N(Cc3ccc(C(=O)O)cc3)C2=O)cc1	1.76% (inactive)
c1ccc(Oc2ccc(-c3cnn4c(NCCCN5CCOCC5)ccnc34)cc2)cc1	42% (active)
Cc1nc2ccc(C(=O)OCC(=O)c3ccc([N+](=O)[O-])cc3)cc2nc1C	3.04% (inactive)
COc1cc(/C=C2/SC(N)=NC2=O)cc(OC)c1OC	6.04% (inactive)
Cc1nc(N2CCC(NCC(F)(F)F)CC2)nc2cc3c(cc12)CCC3	-15.4% (inactive)
CCC(CC)NS(=O)(=O)c1ccccc1[N+](=O)[O-]	12.2% (inactive)
Nc1c(C(=O)O)cnn1-c1ccccc1	35.4% (active)
O=C(O)c1cc(N2C(=O)/C(=C/c3ccc(O)cc3)SC2=S)ccc1O	1.88% (inactive)
O=C1NC(=Nc2ccc(F)cc2)S/C1=C\c1ccc(O)c(O)c1	51.2% (active)
O=C(Oc1cccc(NC(=O)c2ccccc2Cl)c1)c1ccc(Cl)c(S(=O)(=O)N2CCCCC2)c1	-1.45% (inactive)
CC1=C(C#N)C(c2ccccc2Br)C2=C(CC(c3ccccc3)CC2=O)N1 (configuration not stated)	37.1% (active)
CCN(CC)CCOc1ccc(Nc2cc(Nc3ccccc3C(=O)NC)c(C(F)(F)F)cn2)c(OC)c1	83.4% (active)
CCOC(=O)N1CCN(c2cc(NCCO)c3c4c(onc24)-c2ccccc2C3=O)CC1	17.6% (inactive)
N#Cc1ccc(C23CC4CC(CC(C4)C2)C3)nc1SCC(=O)Nc1nc2ccccc2s1	3.55% (inactive)
Cc1ccc(C(C)C)c(OC(=O)c2cc(-c3ccc(Cl)cc3)nc3ccc(C)cc23)c1	-8.87% (inactive)
CC(Nc1nc2c(c(=O)[nH]c(=O)n2C)n1Cc1ccccc1)c1ccccc1 (configuration not stated)	0.86% (inactive)
Cc1cc(C)nc(SCC(=O)Nc2cc(C(=O)O)cc([N+](=O)[O-])c2)n1	-2.98% (inactive)
CCC1CCCCN1C(=O)c1sc2ncnc(N3CCN(c4ccc(OC)cc4)CC3)c2c1C (configuration not stated)	7.77% (inactive)

Compound	inhibition
CCCCN(CCCC)C(=O)Nc1nc2ccccc2[nH]1	59.5% (active)
C=CCn1c(SCC(=O)N2CCCCCC2)nc2scc(-c3ccc(C)o3)c2c1=O	-7.67% (inactive)
Nc1nc(SCC(=O)Nc2ccc(F)c(Cl)c2)n[nH]1	4.23% (inactive)
Cn1cc(S(=O)(=O)O)cc1-c1nc2ccccc2n1C	9.5% (inactive)
COc1cc(C2Nc3ccccc3NC3=C2C(=O)CC(c2ccccc2Cl)C3)cc(Cl)c1O (configuration not stated)	54.8% (active)
COc1ccc(C(=O)Nc2nc(C(C)(C)C)cs2)c(OC)c1	-70.6% (inactive)
Cc1ccc(Nc2nc(-c3ccc(Br)cc3)cs2)cc1Cl	-7.82% (inactive)
CC(=O)c1c(C)oc2c1cc(NS(=O)(=O)c1ccc(C)cc1)c1ccccc12	62.9% (active)
O=C(Nc1ccc(-c2nc3cccnc3s2)cc1)C1CCCC1	51.9% (active)
Nc1nc2c(s1)CCc1c-2no[n+]1[O-]	12.3% (inactive)
CCOC(=O)N1CCC(NC(=O)C2CC23CCN(CC2CC=CCC2)CC3)CC1 (configuration not stated)	11.9% (inactive)
CC1=CCC(C(=O)O)C(C(=O)Nc2nc3ccc(C)cc3s2)C1 (configuration not stated)	-1.36% (inactive)
Cn1c(SCC(=O)N2CCCCCC2)nnc1-c1ccncc1	5.85% (inactive)
Cc1ccc(C)c(C(=O)NCc2nc(-c3ccccc3)no2)c1	9.38% (inactive)
N#CC(=C1C(=O)c2ccccc2C1=O)c1nc2ccccc2[nH]1	-10.3% (inactive)
CN1CCN(C(=O)c2cc(-c3cccs3)n(CC(=O)N3CCC(O)CC3)n2)CC1	-2.96% (inactive)
C=C(Br)Cn1c(C(C)O)nc2ccccc21 (configuration not stated)	1.71% (inactive)
COC(=O)c1cccc(NS(=O)(=O)c2ccc3ccccc3c2)c1C	-7.45% (inactive)
COCCCNC(=O)/C(C#N)=C/c1cc(C)n(-c2cccc3ccccc23)c1C	47.1% (active)
